# Only some compounds are listed: those with a hit (about 3.9% of all), similar ones and a draw of the others.
# sPLA2-III inh: Blocks human group III sPLA2 activity; inhibition, % at 12.2 µM; actives 0.56% (n = 370,000); Q9NZ20; QFRET BODIPY PC-A2 liposome hydrolysis, fluorescence;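 active means inhibition above mean plus 3 SD of compounds lying within the high and low control bounds, cut at about 19% in these data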;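 further: 0% = median of test compound wells and 100% = no enzyme DMSO wells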
# AHR activator: activators of human aryl hydrocarbon receptor; P35869; AHR-responsive luciferase reporter cells, luminescence; activation, % at 5 µM; actives 2.5% (n = 320,000); AID 2796; in the data active means activation above about 47%;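 further: 0% = vehicle wells and 100% = reference agonist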
# PLC-gamma1 inh: PLC-gamma1 (human) inhibition, primary screen; AID 720700; actives 0.84% (n = 370,000); inhibition, % at 12.2 µM; purified PLC-gamma1, fluorogenic substrate, fluorescence; in the data active means inhibition above about 9.5%
# Yeast superoxide: lowers age-related superoxide in aged yeast cells. S. cerevisiae aged cells, superoxide DHE fluorescence; stronger effect = lower value. superoxide response (% of plate mean), % at 10 µM. actives 0.18% (n = 330,000);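 active means superoxide response under a set limit, about three screen SD below normal, cut at about 65% in these data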;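 further: yeast aged for seven days with compound at 30 °C before DHE staining; 100% = average MFI of all compound-treated wells on the plate with controls excluded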
# PLCb3 inh: blocks human PLC-beta3 enzyme activity. Q01970. Purified PLC-beta3, fluorogenic substrate, fluorescence. inhibition, % at 12.2 µM. actives 0.18% (n = 370,000). AID 720704; in the data active means inhibition above about 11%;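 further: 0% = median of compound wells on plate and 100% = full blocker control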
# HIF act: HIF pathway transcriptional activation; U2OS HRE-luciferase reporter, luminescence; normalized: DMSO 0%, desferrioxamine 100%; activation, % at 7.5 µM (by protocol); actives 0.32% (n = 300,000);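 active means mean activation of at least 10% of the iron chelator positive control signal, with at least half of replicates also reaching 10%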
# AHR act cf: confirmation of human aryl hydrocarbon receptor activators. activation, % at 9 µM. human cells, AHR-responsive luciferase reporter, luminescence. shares compounds with AHR activator. actives 87% (n = 2,300). AID 2845; in the data active means activation above about 49%;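 further: HepG2 hepatoma cells carrying a DRE-driven firefly luciferase reporter; 0% = vehicle wells and 100% = reference agonist wells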
# PXR counter: counter-screen for AHR activators: human PXR activators; cell-based PXR reporter, luciferase luminescence; actives 88% (n = 2,300); activation, % at 11.6 µM; AID 434939; shares compounds with AHR activator; in the data active means activation above about 11%;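 further: human hepatoma DPX-2 cells expressing full-length human PXR; 0% = DMSO and 100% = reference agonist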
# Starred values were filed as active, the others as inactive; i = inactive; / = no result given.
SMILES,sPLA2-III inh,AHR activator,PLC-gamma1 inh,Yeast superoxide,PLCb3 inh,HIF act,AHR act cf,PXR counter
COc1ccc(-c2sc3cc4c(cc3c2-c2ccc(OCCN3CCOCC3)cc2)OCO4)cc1,5,1,-2,108,-3,/,/,/
COc1ccc2c(c1)C(=NNc1ccc(C(=O)O)cc1)c1cc(OC)ccc1-2,-11,86*,4,96,-4,0,108*,11*
S=C(Nc1ccccc1)Nc1nc2ccccc2n1CCOc1ccc(Br)cc1,7,22,-7,90,-2,-11,/,/
O=C(Oc1cccc(-c2cnc3ccccc3n2)c1)c1ccco1,-3,99*,-2,87,0,4,44,9
O=C(NCc1cccc(Cl)c1)c1ccc(-n2cncn2)c2ccoc12,-7,/,0,/,-1,/,/,/
CCn1cc(C(=O)N[C@H](C(=O)NCCO)C(C)C)c(=O)c2cc3c(cc21)OCO3,7,0,-10,105,-25,-1,/,/
O=C(C=Cc1cccnc1)c1ccccc1,14,/,0,/,1,/,/,/
C=CCn1c(SCC(=O)Nc2ccccc2C)nnc1-c1ccncc1,-1,2,-2,96,-1,0,/,/
COc1ccccc1-c1noc(-c2cccs2)n1,2,86*,3,119,-2,3,144*,17*
COC(=O)c1cc(C)[nH]c2c(C)cc3nc4ccccc4c3c12,-21,95*,i,91,i,1,100*,156*
COc1ccc(NC(=O)CCC(=O)c2cccs2)cc1Cl,1,-1,3,89,5,0,/,/
CC/C(=N\NC(=O)c1c[nH]c2ccccc12)c1cccs1,0,83*,1,91,0,1,151*,55*
Clc1ccccc1Cn1nnc(-c2cccs2)n1,-6,117*,-1,109,-4,3,150*,37*
Cc1oc2cc(OC(=O)c3ccco3)ccc2c(=O)c1-c1nc2ccccc2n1C,1,106*,-126,95,-161,0,2,20*
CCOC(=O)[C@]12CCCC=C1N(Cc1ccc(OC)cc1)C(=O)[C@@H]2CC(=O)NCC12CC3CC(CC(C3)C1)C2,-9,/,1,/,2,/,/,/
CCOc1ccc(-n2c(COc3ccccc3)nnc2SCC(=O)Nc2ccc3c(c2)OCCO3)cc1,-29,/,3,/,2,/,/,/
COc1cc(NC(=O)c2ccccc2)c(C)cc1NC(=O)CSc1nnc(-c2cnccn2)n1-c1ccc(C)cc1,-2,/,0,/,3,/,/,/
Cc1cc(/C=N/NC(=O)c2cccs2)c(C)n1-c1cnccn1,1,110*,0,86,-8,2,118*,21*
Cc1nc2ccc(-c3nc4ccccc4o3)cc2[nH]1,-2,-5,-13,96,-22,1,/,/
COC(=O)c1cccc(Nc2ncnc3ccc(C)cc23)c1,2,13,-42,91,-59,/,/,/
CSc1nsc(SCC(=O)Nc2nc3ccccc3s2)n1,-40,80*,-4,108,-4,0,53*,13*
Cc1ccc(Nc2nc(N)nc(-c3oc4ccccc4c3C)n2)cc1,/,104*,/,107,/,9,-7,85*
CCn1c(-c2sc(-c3ccccc3)nc2C)n[nH]c1=S,16,81*,-243,98,-235,-1,119*,19*
COc1cccc(NC(=O)c2ccc3c(c2)OCO3)c1,0,134*,-3,96,-7,3,35,26*
CCOc1cc2c3c(c1)C1(C(=O)N3C(C)(C)C=C2C)C(C#N)=C(N)Oc2cc(O)ccc21 (stereo not given),-44,21,6,88,-4,0,/,/
CC1CC(C)CN(C(=O)C2CCN(c3cncnc3)CC2)C1 (stereo not given),-1,/,-6,/,-11,/,/,/
O=C(N/N=C/c1cn(Cc2ccccc2)c2ccccc12)c1cccnc1,3,86*,-32,123,-38,0,-9,-3
